In PubChem BioAssay AID1259418 (Broad Institute, 2018) one finds max activity data, which are given here for 74 compounds.

The campaign covered roughly 3,400 compounds. About 840 (25%) were called active. About 11% were inconclusive and are not listed.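 The calls were made as follows: active = fitted half-maximal concentration of signal decrease at or below twice the sample's top tested concentration; inconclusive = flat curve between -70 and -30 percent, or poor fit; inactive = flat within 30 percent, signal rise, or potency above limit.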 Not all results are given here. Entries with a potency or affinity are not part of this list.

The assay is described as follows: T. gondii growth inhibition with IFN-gamma, dose response, cell-based, ME49Luc, HeLa, luciferase, 72 h (AID 1259418). The conditions noted are these: T. gondii ME49Luc in IFN-y HeLa, active compounds read low, -100% = high-dose IFN-γ control wells; at 19.5 µM unless noted.
As for `Cc1ccc(Nc2nc(N)nc(CN3CCc4ccccc4C3)n2)cc1`, the max activity was 19.9% [at 5 µM] (inactive).

Regarding `CCc1nc(OCC(=O)Nc2cc(F)ccc2F)c2ccccc2n1`, the max activity was 14.2% (inactive). The same measure for `COCCn1cc2c(n1)C(CNC(=O)CS(C)(=O)=O)OCC2` (centres undefined): 15.6% (inactive); for `O=C(c1ccc(Cn2cncn2)cc1)N1CCC(N2CCCCC2)CC1`: 4.24% [at 10 µM] (inactive).

In the case of `O=C(NCc1cccc(Cl)c1)c1ccc(-n2nc(C(F)(F)F)c3c2CCCC3)cc1`, the max activity is -5.33% [at 0.68 µM] (inactive).

Consider `CCc1nc(-c2ccc(C(=O)N3CCC4(CC3)OCCO4)cc2)cs1`, for which the max activity is 5.55% (inactive). Next, `Cc1ccc(C)c(N2CCN(C(=O)c3ccc(-n4nc(C(F)(F)F)c5c4CCCC5)cc3)CC2)c1`: -23.2% (inactive); `Cc1noc(C)c1C1CCCN1C(=O)Cn1nc(C(F)(F)F)c2c1CCCC2` (centres undefined): -14% [at 0.35 µM] (inactive). Next, `Cc1nc(-c2cccc(-c3noc(C(=O)N4CCC5(CC4)OCCO5)n3)c2)cs1`: 13.7% [at 2.6 µM] (inactive). The same measure for `COc1ccc(-c2nc(N3CCN(c4cccc(C(F)(F)F)c4)CC3)c3ccccc3n2)cc1`: 13.5% [at 5 µM] (inactive); for `COc1ccc(-n2ncc3c(Nc4ccc(C)cc4)ncnc32)cc1`: 28.3% [at 0.68 µM] (inactive); for `CCOc1ccc(-c2nc(CN3CCN(C(=O)NC4CCCCC4)CC3)c(C)o2)cc1`: -13.3% [at 0.16 µM] (inactive).

For the compound `Cc1ccc(-c2nc(CN3CCN(C(=O)NC4CCCCC4)CC3)c(C)o2)cc1`, the max activity is 6.38% [at 5 µM] (inactive). As for `Cc1oc(-c2cccc(Cl)c2)nc1CN1CCN(C(=O)NC2CCCC2)CC1`, the max activity is 17.3% [at 10 µM] (inactive). On to `COc1ccc(CN2CCc3nc(SCc4nc(-c5cccc(C)c5)oc4C)[nH]c(=O)c3C2)cc1`, for which the max activity was -7.54% [at 2.6 µM] (inactive). In the case of `O=C(CN1CCC2(CC1)N=C(c1ccc(Cl)cc1)C(=O)N2)Nc1ccc2c(c1)OCO2`, the max activity was -13.7% [at 1.35 µM] (inactive). Regarding `Cc1ccc(C)c(-c2coc(-c3ccc(NC(=O)Nc4ccc(F)cc4)cc3)n2)c1`, the max activity was -5.84% [at 0.35 µM] (inactive). As for `COc1cccc(CNC(=O)Nc2ccc(-c3nc(-c4cc(C)ccc4C)co3)cc2)c1`, the max activity is 7.66% [at 0.16 µM] (inactive). Next, `CCc1ccc(NC(=O)Nc2ccc(-c3nc(-c4ccccc4)co3)cc2)cc1`: 8.96% (inactive); `CCc1cccc(Nc2nc(-c3ccc(OC)cc3)nc3ccccc23)c1`: 18.8% [at 0.35 µM] (inactive). Next, `Cc1cccc(-c2nc(Cn3c(=O)c4c(C)cc(C)nc4n(-c4ccccc4)c3=O)c(C)o2)c1`: -12.2% [at 0.35 µM] (inactive); `COc1ccc(NC(=O)Nc2ccc(-c3nc(-c4ccc(C)cc4C)co3)cc2)cc1OC`: 23.8% (inactive); `Cc1ccccc1-c1nc(CN2CCN(C(=O)Nc3ccccc3C(F)(F)F)CC2)c(C)o1`: 9.13% [at 0.16 µM] (inactive). In the case of `Cc1oc(-c2ccc(OC(C)C)cc2)nc1CN(c1ccccc1)S(=O)(=O)c1cccs1`, the max activity is 21% (inactive). The same measure for `COc1ccc(N(Cc2nc(-c3ccc(C)cc3)oc2C)S(=O)(=O)c2cccs2)cc1`: 9.59% [at 0.35 µM] (inactive). Consider `COc1ccc(N(Cc2nc(-c3ccc(OC(C)C)cc3)oc2C)S(=O)(=O)c2cccs2)cc1`, for which the max activity is -11.1% [at 0.35 µM] (inactive). `COc1ccc(-c2nc(CN(c3ccc(C)cc3)S(=O)(=O)c3cccs3)c(C)o2)cc1`: the max activity was -6.38% [at 0.16 µM] (inactive). Take `CCOc1ccc(N(Cc2nc(-c3cccc(C)c3)oc2C)S(=O)(=O)c2cccs2)cc1`: the max activity was 11.4% [at 10 µM] (inactive). Next, `CCOc1ccc(-c2nc(CN(c3ccc(OCC)cc3)S(=O)(=O)c3cccs3)c(C)o2)cc1`: 4% (inactive). Take `CC(C)NC(=O)CC1Nc2c3ccccc3nc(=S)n2C1=O` (centres undefined): the max activity was 98.4% (inactive). Consider `COc1ccc(C(=O)/C=C/c2cc(C(=O)O)cc3c2OCOC3)c(O)c1`, for which the max activity is 24.8% [at 10 µM] (inactive).

Regarding `CCn1cc(CN2CCCC2c2cc(C(C)C)on2)c2cc(OC)ccc21` (centres undefined), the max activity was 7.79% [at 2.6 µM] (inactive).

As to `Cc1cccc(-c2nc(Cn3nnc(-c4nc(-c5cccc(Cl)c5)no4)c3C)c(C)o2)c1`, the max activity is 8.17% [at 2.6 µM] (inactive). The same measure for `O=C(C1CCC1)N1CC[C@H]2CN(Cc3cccc(Cl)c3)S(=O)(=O)[C@@H]2CC1`: -9.19% (inactive). `CCCc1ccc(S(=O)(=O)N2CCc3nc(-c4ccc(OC)cc4)sc3C2)cc1`: the max activity was 13.1% [at 0.16 µM] (inactive).

As for `O=C(Cc1ccccc1Cl)Nc1ccc(-c2nc(-c3ccccc3)co2)cc1`, the max activity is 20.3% [at 2.6 µM] (inactive). The same measure for `COc1ccccc1-c1nc(C)c(-c2ccc(SCc3ccc(F)cc3)nn2)s1`: 7.01% [at 0.35 µM] (inactive); for `Cc1cnc(N2CCC3(CCC(CC(=O)N4CC=CC4)CC3)CC2)nc1`: 19.8% [at 10 µM] (inactive); for `Cc1cnc(N2CCC3(CCN(CC4CC4)C3=O)CC2)nc1`: 44% (inactive).

For the compound `CCOc1ccc(CCNc2nc(-c3ccc(Cl)cc3)nc3ccccc23)cc1OCC`, the max activity is -12.8% [at 0.35 µM] (inactive). As to `NCCCCCCNS(=O)(=O)c1ccc2c(Cl)cccc2c1`, the max activity is 23.8% (inactive). As for `O=C(Nc1ccc(F)cc1)Nc1ccc(-c2nc(-c3ccccc3)co2)cc1`, the max activity is -15.1% [at 1.35 µM] (inactive). Next, `COc1ccc(CNC(=O)Nc2ccc(-c3nc(-c4cc(C)ccc4C)co3)cc2)cc1`: 11.5% (inactive). As to `COc1ccc(Cl)cc1S(=O)(=O)Nc1ccc(-c2nc(-c3ccc(C)cc3C)co2)cc1`, the max activity is 11.6% [at 0.16 µM] (inactive).

`CCCCNC(=O)CCC1N=C2c3ccccc3N=C(SCC(=O)OCC)N2C1=O` (centres undefined): the max activity was -17.8% [at 2.6 µM] (inactive). Next, `COc1ccccc1CNC(=O)CCC1N=C2c3ccccc3N=C(SCc3ccc(Cl)cc3)N2C1=O` (centres undefined): 16% [at 2.6 µM] (inactive); `CCCCNC(=O)CCC1N=C2c3ccccc3N=C(SCc3ccccc3F)N2C1=O` (centres undefined): -6.88% [at 2.6 µM] (inactive). The same measure for `CCCCNC(=O)CCC1N=C2c3ccccc3N=C(SCC#N)N2C1=O` (centres undefined): 51.3% (inactive); for `CCCCNC(=O)CCC1N=C2c3ccccc3N=C(SCc3cc(=O)n4ccccc4n3)N2C1=O` (centres undefined): 21.9% [at 0.68 µM] (inactive); for `CCCCNC(=O)CC1N=C2c3ccccc3N=C(SCc3ccccc3Cl)N2C1=O` (centres undefined): -10.2% (inactive). For `CCc1ccc(-c2noc(-c3nnn(Cc4nc(-c5ccc(C)cc5)oc4C)c3C)n2)cc1`, the max activity is 8.04% [at 0.68 µM] (inactive). The same measure for `COc1ccc(OC)c(S(=O)(=O)Nc2ccc(-c3nc(-c4ccc(C)c(C)c4)co3)cc2)c1`: 20.8% [at 1.35 µM] (inactive); for `Cc1ccc(-c2nc(Cn3nnc(-c4nc(-c5ccc(C)c(C)c5)no4)c3C)c(C)o2)cc1`: -11% [at 2.6 µM] (inactive).

As for `Cc1ccc(NC(=O)N2CCN(Cc3nc(-c4ccccc4C)oc3C)CC2)cc1Cl`, the max activity is 14% [at 1.35 µM] (inactive). Next, `O=C(NCCc1csc(-c2ccccc2)n1)[C@H]1CCCN1C(=O)c1ccc(F)c(F)c1`: 13.1% [at 0.16 µM] (inactive). The same measure for `CCc1ccc(NC(=O)N2CCc3nc(-c4ccc(OC)c(OC)c4)sc3C2)cc1`: 7.81% [at 0.16 µM] (inactive).

Consider `O=C1CCc2cc(NC(=O)c3cccnc3)ccc2N1`, for which the max activity is 9.01% [at 1.35 µM] (inactive).

Consider `Cc1ccc(-c2coc(-c3ccc(NC(=O)c4c(F)cccc4F)cc3)n2)cc1`, for which the max activity is 20.4% [at 5 µM] (inactive). Regarding `Cc1ccc(-c2nc3c(s2)CN(S(=O)(=O)c2ccc(F)cc2)CC3)cc1`, the max activity is 8.68% [at 10 µM] (inactive). With `CCc1nc(OCC(=O)Nc2ccc(C(C)C)cc2)c2ccccc2n1`, the max activity is 25.6% [at 10 µM] (inactive). As to `COc1ccc(-c2nc(Nc3ccccc3Cl)c3ccccc3n2)cc1`, the max activity is -9.71% [at 0.35 µM] (inactive).

For `COc1cccc(CNC(=O)Nc2ccc(-c3nc(-c4ccccc4)co3)cc2)c1`, the max activity was 78.4% (inactive). The same measure for `Cc1cccc(-c2nc(Cn3nnc(-c4nc(-c5ccccc5Br)no4)c3C)c(C)o2)c1`: 9.01% [at 2.6 µM] (inactive). The same measure for `CCCCNC(=O)CCC1N=C2c3ccccc3N=C(SCc3ccc(C)cc3)N2C1=O` (centres undefined): 25.3% [at 2.6 µM] (inactive). As for `CN(C)c1cccc(C(=O)N2CCC3(CC2)Nc2ccc(Cl)cc2-n2cccc23)c1`, the max activity is -25.9% [at 10 µM] (inactive). Next, `Cc1nc(OCC(=O)Nc2cc(Cl)ccc2Cl)c2ccccc2n1`: 20.7% [at 0.68 µM] (inactive); `Cc1ccc(-c2coc(-c3ccc(NS(=O)(=O)c4ccc(C(C)C)cc4)cc3)n2)c(C)c1`: -13.7% (inactive); `Cc1ccc(-c2coc(-c3ccc(NS(=O)(=O)c4ccc(N5CCCC5=O)cc4)cc3)n2)c(C)c1`: -11% [at 0.68 µM] (inactive).

Take `COc1ccc(S(=O)(=O)Nc2ccc(-c3nc(-c4ccc(C)cc4C)co3)cc2)cc1`: the max activity is 26.2% [at 5 µM] (inactive). The same measure for `Cc1ccc(-c2coc(-c3ccc(NS(=O)(=O)c4cccc(Cl)c4)cc3)n2)c(C)c1`: -22.9% (inactive). Next, `Cc1ccc(S(=O)(=O)Nc2ccc(-c3nc(-c4ccc(C)cc4C)co3)cc2)cc1`: 12.9% [at 0.16 µM] (inactive). On to `CCCc1ccc(S(=O)(=O)Nc2ccc(-c3nc(-c4ccc(C)cc4C)co3)cc2)cc1`, for which the max activity was -16.7% [at 0.16 µM] (inactive). The same measure for `Cc1ccc(-c2coc(-c3ccc(NS(=O)(=O)c4ccc(C(C)(C)C)cc4)cc3)n2)c(C)c1`: -14.9% (inactive); for `Cc1ccc(-c2coc(-c3ccc(NS(=O)(=O)c4cccc(Cl)c4C)cc3)n2)c(C)c1`: 16.4% [at 2.6 µM] (inactive).
